# Pol III holo inh – inhibitors of bacterial DNA polymerase III holoenzyme | reconstituted DNA polymerase III holoenzyme replication, biochemical | Potency, µM (top dose mostly 57.1 µM) | 71,000 tested, 0.25% active | AID 603
#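 Reconstituted *E. coli* holoenzyme (0.35 nM Pol III, 1 nM beta, 154 nM SSB, 2 nM primase) was preincubated with compound for 15 min at RT. Synthesis on 1.4 nM ssM13Gori ran 35 min, then was stopped with PicoGreen/EDTA and read as dsDNA fluorescence.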
# TsaE inh – inhibitors of E. coli YjeE (TsaE) | P0AF67 | purified YjeE enzyme, qHTS inhibition assay | Potency, µM | 71,000 tested, 0.05% active
#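 Purified YjeE (10 uM) with BODIPY Texas Red-labeled ADP probe (2 uM); compounds pin-transferred, 15 min at room temperature. Binding inhibition read as decreased fluorescence polarization; ADP titration as control.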
# BRCT PPI red – BRCT-phosphoprotein interaction inhibition (red fluorophore) | 75,000 tested, 0.03% active | AID 892 | P38398 | BRCT-phosphopeptide binding, red fluorescence polarization | Potency, µM (top dose mostly 76.9 µM), hits mostly inhibitors
# Target sequence (P38398 whole entry, looked up): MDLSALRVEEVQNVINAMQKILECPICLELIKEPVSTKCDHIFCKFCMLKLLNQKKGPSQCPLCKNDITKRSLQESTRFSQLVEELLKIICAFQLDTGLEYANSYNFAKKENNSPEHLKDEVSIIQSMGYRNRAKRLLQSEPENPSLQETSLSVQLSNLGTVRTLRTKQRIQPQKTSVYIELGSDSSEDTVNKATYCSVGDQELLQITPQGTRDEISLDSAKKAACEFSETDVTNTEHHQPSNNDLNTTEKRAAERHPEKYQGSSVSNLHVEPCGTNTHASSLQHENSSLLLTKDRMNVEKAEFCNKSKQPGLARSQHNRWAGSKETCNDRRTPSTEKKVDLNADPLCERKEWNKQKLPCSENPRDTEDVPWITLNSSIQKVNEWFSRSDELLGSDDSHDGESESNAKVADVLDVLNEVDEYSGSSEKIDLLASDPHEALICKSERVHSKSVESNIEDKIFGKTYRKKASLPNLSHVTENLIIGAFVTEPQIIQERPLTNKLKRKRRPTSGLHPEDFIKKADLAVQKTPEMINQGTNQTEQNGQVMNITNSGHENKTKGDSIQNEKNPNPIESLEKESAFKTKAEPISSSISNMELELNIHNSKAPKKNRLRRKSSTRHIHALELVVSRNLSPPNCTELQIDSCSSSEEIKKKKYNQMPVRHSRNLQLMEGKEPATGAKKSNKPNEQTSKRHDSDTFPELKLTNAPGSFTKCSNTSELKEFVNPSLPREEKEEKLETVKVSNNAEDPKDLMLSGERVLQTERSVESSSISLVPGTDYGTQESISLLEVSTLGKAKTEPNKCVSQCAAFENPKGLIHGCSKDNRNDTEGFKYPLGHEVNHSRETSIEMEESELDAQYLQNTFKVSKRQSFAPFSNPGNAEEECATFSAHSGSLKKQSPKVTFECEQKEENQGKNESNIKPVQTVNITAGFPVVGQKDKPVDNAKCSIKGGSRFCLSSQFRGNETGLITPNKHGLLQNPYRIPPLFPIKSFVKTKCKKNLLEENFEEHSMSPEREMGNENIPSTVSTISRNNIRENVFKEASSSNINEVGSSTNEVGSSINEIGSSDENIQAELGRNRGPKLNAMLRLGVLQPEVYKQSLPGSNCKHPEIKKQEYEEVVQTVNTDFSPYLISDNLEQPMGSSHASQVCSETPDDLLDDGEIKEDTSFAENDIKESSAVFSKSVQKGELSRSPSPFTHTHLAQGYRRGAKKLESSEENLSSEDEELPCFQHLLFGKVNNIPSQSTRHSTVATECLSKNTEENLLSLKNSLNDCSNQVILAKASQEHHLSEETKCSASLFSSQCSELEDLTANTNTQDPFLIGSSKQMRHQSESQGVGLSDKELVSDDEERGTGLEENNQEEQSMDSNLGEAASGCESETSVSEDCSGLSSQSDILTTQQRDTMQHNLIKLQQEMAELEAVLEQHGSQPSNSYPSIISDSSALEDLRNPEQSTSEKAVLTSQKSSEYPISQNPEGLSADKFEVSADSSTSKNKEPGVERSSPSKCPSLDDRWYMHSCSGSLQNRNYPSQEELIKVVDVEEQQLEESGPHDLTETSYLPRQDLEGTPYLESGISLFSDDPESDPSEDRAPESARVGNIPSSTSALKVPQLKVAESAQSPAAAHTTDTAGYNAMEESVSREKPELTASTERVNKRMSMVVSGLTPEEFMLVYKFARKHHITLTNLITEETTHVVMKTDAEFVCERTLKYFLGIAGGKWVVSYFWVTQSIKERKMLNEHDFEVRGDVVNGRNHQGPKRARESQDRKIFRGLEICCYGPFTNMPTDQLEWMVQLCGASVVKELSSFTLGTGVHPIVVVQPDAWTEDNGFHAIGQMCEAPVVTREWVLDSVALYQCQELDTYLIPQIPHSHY
#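 Fluorescence polarization: 100 nM His-tagged BRCA1 BRCT with 100 nM TAMRA-labelled phospho-BACH1 decapeptide, phosphate buffer pH 7.3 with 150 mM NaCl, DTT, 0.01% Tween 20; 12 min RT. Binding inhibition seen as FP decrease.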
# ALOX15B inhib – 15-hLO-2 (ALOX15B) enzyme inhibition. purified 15hLO-2, xylenol orange hydroperoxide absorbance. 110,000 tested, 0.56% active. Potency, µM (titrated, usually from 57.1 µM), hits mostly inhibitors; also: nearly all actives have a fitted effect of over 60% in size
#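 Enzyme 50 nM, AA 45 uM, 25 mM Hepes pH 7.5 + 0.01% Triton X-100; cpd preinc 15 min RT, rxn 90 min RT; stop/detect with 200 uM XO + 300 uM Fe(II) in 50 mM H2SO4, 30 min; A573/A405.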
# BRCT inh green – BRCA1 BRCT-phosphoprotein interaction inhibition; 75,000 tested, 0.05% active; AID 875; BRCA1 BRCT-phosphopeptide binding, green fluorescence polarization; P38398; Potency, µM (titrated, usually from 76.9 µM), most hits filed as inhibitors
#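 Compounds were incubated for 12 min at room temperature with a complex of 100 nM fluorescein-tagged pBACH1 decapeptide and 250 nM His-tagged BRCT protein. Buffer was phosphate pH 7.3 with EDTA, DTT and Tween 20. Disruption of binding lowers the polarization signal.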
# 15-hLO inh – inhibitors of human 15-lipoxygenase (ALOX15); purified 15hLO-1, xylenol orange hydroperoxide absorbance; Potency, µM (doses to about 57.1 µM), most hits filed as inhibitors; 74,000 tested, 1.4% active; P16050; also: nearly all actives have a fitted effect of over 55% in size
#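 Readout: Fe(III)-xylenol orange absorbance, 573-to-405 nm ratio as reaction progress. Enzyme 40 nM purified human 15hLO-1, substrate 50 uM arachidonic acid, 6 min RT after 15 min compound preincubation; Hepes pH 7.5 buffer with Triton X-100.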
# Hits are given with their value; i = inactive; ? = inconclusive; nt = not tested or not shown; [ ] = dose if it differs, or a comment. The sample as a whole holds a higher share of hits than the screen did. Calls follow the shape of the dose curve; as a rule, active = well fitted curve in the direction sought with a large enough effect; inconclusive = small, poorly fitted or top-dose-only effect, or another doubt; inactive = no such curve, though single readings can be large; an effect the other way counts as inactive or inconclusive.
SMILES,Pol III holo inh,TsaE inh,BRCT PPI red,ALOX15B inhib,BRCT inh green,15-hLO inh
CC(=O)N(C(C)=O)c1ccc2nc(C)[nH]c(=O)c2c1,i,i,i,i,i,i
C#CCN1C(C)=C(C(=O)OC)[C@@H](c2cccc([N+](=O)[O-])c2)C(C(=O)OCC)=C1C,i,i,i,i,i,i
CC(=O)O[C@]1(C)CC[C@]23CC1C(C)(C)C2CC[C@@H]3C (stereo partly drawn),nt,nt,i,i,i,25.1µM
CN(C)c1ccc2c(c1)OC(N)=C(C#N)C2c1cccc(F)c1 (stereo not drawn),i,i,i,i,i,13µM
C=CCn1c(CCC(=O)O)ccc1-c1ccc(OC)cc1,i,i,i,i,i,13µM
O=C(O)C1C(C(=O)O)C(C(=O)O)C1C(=O)O (stereo not drawn),i[11.4 µM],i,i[15.4 µM],i[11.4 µM],i[15.4 µM],i[11.4 µM]
C=C1C[C@@]23C[C@]1(O)CC[C@@H]2[C@]12C=C[C@@H](O)[C@@](C)(C(=O)O1)[C@@H]2[C@@H]3C(=O)O,i,i,nt,nt,nt,nt
Nc1nc(SCc2ccc([N+](=O)[O-])cc2)c2ncn([C@@H]3O[C@@H](CO)[C@@H](O)[C@H]3O)c2n1,i,i,i,i,i,i
Cc1cccc(-c2onc3ccc(C4(C)OCCO4)cc23)c1,nt,nt,nt,i,nt,nt
COc1cc2cc3c4cc(OC)c(OC)cc4cc[n+]3c(C)c2cc1OC,12.6µM,i,i,i,i[3.08 µM],i
O=C1c2ccccc2NC(c2ccc(Cl)cc2Cl)N1O (stereo not drawn),i,i,i,?,i,15.8µM
CN(C(=O)c1cc2nc(-c3ccco3)cc(C(F)(F)F)n2n1)C1CCCCC1,nt,nt,i,i,i,10µM
COc1cc(CNc2ccc3[nH]c(=O)[nH]c3c2)cc(Br)c1OCC(=O)NC(C)(C)C,nt,nt,nt,i,nt,nt
COc1ccc(OCc2nnc(SCC(=O)N3CCCc4ccccc43)n2-c2ccc(C)cc2)cc1,nt,nt,nt,i,nt,nt
O=C(COC(=O)c1ccccc1)NCc1ccco1,i,i,i,i,i,i
CCCc1ccc(/C=C2\C(=O)c3ccccc3C(O)=C2C(=O)OCC)cc1,nt,nt,nt,6.3µM,nt,nt
CC1=NOC(=O)/C1=C\c1ccc(-c2ccc(Cl)cc2Cl)o1,nt,nt,nt,7.94µM,nt,nt
C/C(=N/Nc1ccc2ccccc2n1)c1ccccc1O,i[11.4 µM],i,i[15.4 µM],i[11.4 µM],i[15.4 µM],i[11.4 µM]
[O-][N+]1=c2ccc(Nc3ccccc3)cc2=NC12CCCCC2,i,i,i,i,i,3.2µM
CCOc1ccccc1N1C(=O)CC(Nc2ccc(N3CCOCC3)cc2)C1=O (stereo not drawn),i[11.4 µM],i,i,16µM,i,?
COc1ccc(-c2nc3cnc(N4CCOCC4)nc3n(-c3ccc(OC)cc3)c2=O)cc1,i,?,i,?,i,16µM
CCOC(=O)c1ccccc1N/C=C1\CCCC1=O,i,i,i,i,i,i
O=C(C1CCCCC1)N1CCCC(c2nc3c(nnn3Cc3ccccc3)c(=O)[nH]2)C1 (stereo not drawn),i,i,i,i,i,15.8µM
C=CCOC(=O)C(C(C)=O)C(NC(=O)OC)c1cccc(C)c1 (stereo not drawn),nt,nt,i[15.4 µM],nt,i[15.4 µM],i[11.4 µM]
O=c1ccn([C@@H]2O[C@@H](COP(=O)(O)OP(=O)(O)O)[C@H](O)[C@@H]2O)c(=O)[nH]1,i,i,i,i,i,i
SMILES,Pol III holo inh,TsaE inh,BRCT PPI red,ALOX15B inhib,BRCT inh green,15-hLO inh
O=[N+]([O-])c1ccc(NN=C2c3ccccc3Cc3ccccc32)c([N+](=O)[O-])c1,i[11.4 µM],i,i[15.4 µM],i[11.4 µM],i[15.4 µM],i[11.4 µM]
CCN1C(=O)[C@H]2[C@H]3[C@H](O)[C@H](O)C/C(=N/O[C@@H](C)CN4CCCc5nc(C)c(C)cc54)[C@@H]3CC[C@@H]2C1=O,nt,nt,i[15.4 µM],nt,i[15.4 µM],i[11.4 µM]
CCOC(=O)N1CCN(c2c(F)cc3[nH]c(=S)[nH]c3c2Br)CC1,i,i,i,12.6µM,i,?
N#C[C@H](c1ccccc1)N1CCCN([C@@H](C#N)c2ccccc2)C1c1ccccc1O (stereo partly drawn),i[11.4 µM],i,i[15.4 µM],i[11.4 µM],i[15.4 µM],i[11.4 µM]
COc1ccccc1NC(=O)C1=C(C)NC(SCC(=O)c2ccc(C)cc2)=C(C#N)C1c1ccco1 (stereo not drawn),nt,nt,nt,i,nt,nt
Cc1ccc2[nH]c3nc(SCCN4CCOCC4)nnc3c2c1,i,i,i,i,i,2.51µM
O=C(O)CCCC(=O)N(Cc1ccccc1)Cc1ccccc1,i[11.4 µM],i,i,i,i,i[11.4 µM]
O=C(/N=C1\NC(=O)C(F)(C(F)(F)F)S1)NC1CCCCC1 (stereo not drawn),i,i,i,i,i,10µM
CC1=CC(C)(C)N2C(=O)C3(N=C(N)NC(Nc4ccccc4)=N3)c3cc(C)cc1c32 (stereo not drawn),i,i,i,i,i,25.1µM
CC(C)(C)c1ccc(O)c(O)c1,i,i,i,5µM,i,4µM
CCN(C(N)=S)c1ccccc1,nt,nt,nt,i,nt,nt

# Bioassay records as filed in PubChem BioAssay.
